# According to PubChem BioAssay (NCI):
# Compounds without any hit were thinned out: in the full panel of roughly 83,000, 20% have a hit.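 Negative percent growth values reflect cell death: -40 means 40% of the cells present at the start died, and -100 means all died.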 Values without a mark were called inactive. Activity calls are given as the source filed them. The calls were made as follows: active = growth percent below 10; inactive = the rest.
# System: HOP-92 NSCLC
# Assay: NCI-60 one-dose screen, 48 h (100 = growth as untreated, 0 = no growth, -100 = all killed)
# Settings: 10 µM unless noted
row,Compound,growth
1,C[PH+](c1nc2ccccc2nc1[PH+](C)C(C)(C)C)C(C)(C)C.C[PH+](c1nc2ccccc2nc1[PH+](C)C(C)(C)C)C(C)(C)C.[Au+].[Cl-] (stereo unspecified),-81.5% (active)
2,CN(C)CCNC(=O)c1cc2c3cc(Cl)ccc3[nH]c2c2ncccc12,2.92% (active)
3,CNC(=O)c1ccccc1Oc1nc(Nc2cc(OC)c(OC)c(OC)c2)ncc1Br,60.6%
4,O=C(c1ccccc1)c1ccc(C2CCCCC2)cc1,76.2%
5,CCCCCCCC[C@@H]1N[C@@H](C(=O)OC)Cc2c1[nH]c1ccccc21,89.5%
6,Cc1cc(N2CCCCC2)cc(C)c1-c1csc(NC(=O)c2ccncc2)n1,53.8%
7,Cc1nc2sc(C(=O)Nc3ccc(Br)cc3)c(N)c2cc1C(O)c1ccccc1 (stereo unspecified),77%
8,CCN(CC)CC(O)COc1c(Br)c(Br)c(Br)c2c1OC(C)(C)C2 (stereo unspecified),28.1%
9,Cc1cccc(CNc2c3ccccc3nc3ccccc23)c1,7.05% (active)
10,Fc1cc2c(cc1Cl)N(c1ncnc3ccc(-c4ccc5n[nH]nc5c4)cc13)CC2,31.5%
11,CC/C(=C(/c1ccc(Cl)cc1)c1ccc(OCCN(C)C)cc1)c1ccc(Cl)cc1,83.7%
12,Cn1cc(-c2nonc2-c2cn(C)c3ccccc23)c2ccccc21,48.8%
13,COC12C=C/C(=C(/C(=O)OCc3ccncc3)C(=O)CCCCCCCCC3(OC)C=C/C(=C(/C(=O)OCc4ccncc4)C(=O)CCCCCCCC1)O3)O2,-48.9% (active)
14,COc1cc2ncnc(Nc3ccc(F)c(Cl)c3)c2cc1OCC(=O)N1CCN(c2ccccc2)CC1,86.8%
15,COc1ccc(/C=C(\C#N)n2nnc3cc(Cl)ccc32)cc1,-2.3% (active)
16,COc1ccc(C(=O)/C=C/c2c(C(F)(F)F)nc3ccccn23)cc1OC,5.04% (active)
17,CCN(C)S(=O)(=O)Nc1cccc(Nc2ncnc3cc(NC(=O)CCl)ccc23)c1Cl,24.6%
18,Cc1c2cnccc2c(C)c2c1c1cc(C#N)ccc1n2C,-12.1% (active)

row,Compound,growth
1,CN(C)CC(C)(C)C(=O)/C=C/c1ccccc1,-32.3% [25 µM] (active)
2,O=CN1N=C(c2cccc(Nc3ccnc4cc(Cl)ccc34)c2)CC1c1ccccc1 (stereo unspecified),18.9%
3,O=C(Nc1ccc(Oc2cccc(Cl)c2)c(Cl)c1)c1cnccn1,62%
4,O=c1[nH]c(Cc2nc3ccccc3s2)nc2cc(Br)ccc12,84.9%
5,C#CCNC(=O)[C@H](CC)[C@H]1CC[C@H](C)[C@H]([C@@H](C)[C@H](O)[C@H](C)C(=O)[C@H](CC)C2O[C@]3(C=CC(=O)[C@]4(CC[C@@](C)([C@H]5CC[C@](O)(CC)[C@H](C)O5)O4)O3)[C@H](C)C[C@@H]2C)O1 (stereo partly specified),13.2%
6,O=C(Nc1ccc(Oc2cccc(F)c2)c(Cl)c1)c1cccnc1,63.4%
7,CS(=O)(=O)Nc1cc(-c2ccc3ncnc(Nc4ccc5c(cnn5Cc5ccc(F)cc5)c4)c3c2)cnc1Cl,-17.5% (active)
8,COC1=CC(c2ccc[nH]2)=N/C1=C\c1[nH]c(C)c(C)c1CCC(=O)OCc1ccccc1,-27.8% (active)
9,CC(C)(C)CC(C)(C)NC(=O)Nc1ncccc1OCc1ccccc1,87.7%
10,Nc1nc2ccccc2c2c1S(=O)(=O)c1ccc(Cl)cc1C2=O,-25.4% (active)
11,CCOC(=O)C/C(=N\Nc1cc(=O)[nH]c2ccc(Br)cc12)C(=O)OCC,76.2%
12,COc1cc(-c2csc(NC(=O)c3ccc(N4CCOCC4)c(C(F)(F)F)c3)n2)cc(OC)c1OC,57.6%
13,Oc1c(Br)cc(Br)c2ccc(Cn3cc(-c4ccc(C(F)(F)F)cc4)nn3)nc12,21.5%
14,C#CCOc1ccc2ncnc(Nc3ccc(NC(=O)C=C)cc3)c2c1,-36.8% (active)
15,CCn1cc(C(=O)O)c(=O)c2cc(F)c(N3CCN(CC(=O)Nc4ccc(S(=O)(=O)Nc5nccc(C)n5)cc4)C(C)C3)c(F)c21 (stereo unspecified),119%
16,O=C(Nc1cccc(-c2ccc(N3CCOCC3)nn2)c1)Nc1cccc(C(F)(F)F)c1,58.6%
17,CSc1nc2ncc([N+](=O)[O-])c(=O)n2[nH]1,52.4%
18,COc1cc2ncnc(Nc3ccc(S(=O)(=O)Nc4cc(C)on4)cc3)c2cc1OCCCN1CCN(c2ccc(F)cc2)CC1,125%
